These results are taken from PubChem BioAssay.

Test [1] can be described thus: resazurin metabolic signal in HepG2 cells – cell-based, resazurin fluorescence, 24 h, PK04 Diversity Set, profiling panel (AID 1172). Also: test concentration not given here. The settings on record: HepG2 viability, higher = more signal.
Test [2] can be described thus: budding yeast growth changes without added modifier – OD600, strain BY4716, 24 h, basal condition, primary screen (AID 1173). The settings on record: S. cerevisiae BY4716 growth, OD600, 24 h; higher = more signal, called active from +8 up or from −8 down.
Test [3] is described as follows: viability profiling in MM1S myeloma cells – cell-based, resazurin fluorescence, basal, 24 h, PK04 Diversity Set, profiling panel (AID 1174).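 Also: MM1S multiple myeloma cell line; test concentration not given here.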 The settings on record: higher = more signal, called active from +8 up or from −8 down.
Test [4] has as its target Dihydroorotate dehydrogenase (quinone), mitochondrial (Plasmodium falciparum (isolate 3D7)) (UniProt Q08210). In words: inhibition of P. falciparum DHODH – biochemical, C-terminal His tag, absorbance 600 nm, primary screen (AID 1175).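 Also: recombinant parasite enzyme with a five histidine tag at its C terminus; test concentration not given here.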 The settings on record: PfDHODH enzyme, DCIP absorbance 600 nm; higher = more signal, called active from +8 up or from −8 down.
The nature of test [5]: inhibition of PAO1 biofilm formation – strain PAO1, LB-PBS medium, absorbance 600 nm, primary screen (AID 1176). Also: test concentration not given here. The following applies: P. aeruginosa PAO1 growth/biofilm, A600, 12 h; higher = more signal.
Test [6] can be described thus: growth modulation of vineyard yeast isolate – strain RM11-1a, OD600, basal, 24 h, primary screen (AID 1177).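 Also: cultures grown under basal conditions with no added stressor; test concentration not given here.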 The settings on record: S. cerevisiae RM11-1a growth, OD600, 24 h; higher = more signal, called active from +8 up or from −8 down.
Test [7] can be described thus: growth of efflux-deficient E. coli DRC39 – strain DRC39, OD650, 24 h, E. coli filamentation inducers, primary screen (AID 1178).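 Also: growth measured as culture turbidity by optical density at 650 nm; test concentration not given here.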 The following applies: E. coli DRC39 acrAB, higher = more signal, called active from +8 up or from −8 down.
Test [8] in a line: growth of efflux-deficient E. coli DRC39 – strain DRC39, OD650, 48 h, E. coli filamentation inducers, primary screen (AID 1179).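 Also: screen aims at cell division blockers that make cells filament.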 The following applies: E. coli DRC39 delta-acrAB growth, higher = more signal, called active from +8 up or from −8 down.
Test [9] in a line: viability profiling in RPMI8226 myeloma cells – cell-based, resazurin fluorescence, basal, 24 h, PK04 Diversity Set, profiling panel (AID 1180).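 Also: RPMI8826 multiple myeloma cell line at 5000 cells per well; test concentration not given here.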 The following applies: higher = more signal.
The target in test [10] is E3 ubiquitin-protein ligase XIAP (Homo sapiens) (UniProt P98170). In words: small molecules binding XIAP protein – biophysical, small-molecule microarray, fluorescence 635 nm, primary screen (AID 1181).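 Also: score merges 667 nm emission and signal to noise over triplicate slides.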 The following applies: higher = more signal.

Molecules are shown by their SMILES. The source made the active and inactive calls. Unless noted, no rule for the calls is given here.

Sequence of E3 ubiquitin-protein ligase XIAP (Homo sapiens) (P98170 whole entry, looked up): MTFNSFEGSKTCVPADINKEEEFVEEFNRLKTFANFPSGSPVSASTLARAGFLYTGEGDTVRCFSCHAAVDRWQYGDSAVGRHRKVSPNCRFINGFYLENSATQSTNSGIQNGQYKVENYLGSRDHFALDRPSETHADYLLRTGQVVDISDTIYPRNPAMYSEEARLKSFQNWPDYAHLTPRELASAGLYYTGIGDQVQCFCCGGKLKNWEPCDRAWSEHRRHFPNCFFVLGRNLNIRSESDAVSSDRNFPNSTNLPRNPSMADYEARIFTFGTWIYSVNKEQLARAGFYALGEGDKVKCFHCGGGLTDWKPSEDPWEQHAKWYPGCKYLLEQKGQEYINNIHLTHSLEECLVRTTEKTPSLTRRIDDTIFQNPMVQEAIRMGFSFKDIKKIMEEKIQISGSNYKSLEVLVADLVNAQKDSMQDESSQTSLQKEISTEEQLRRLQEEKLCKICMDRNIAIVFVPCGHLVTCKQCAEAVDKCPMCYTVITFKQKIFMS
Sequence of Dihydroorotate dehydrogenase (quinone), mitochondrial (Plasmodium falciparum (isolate 3D7)) (Q08210 whole entry, looked up): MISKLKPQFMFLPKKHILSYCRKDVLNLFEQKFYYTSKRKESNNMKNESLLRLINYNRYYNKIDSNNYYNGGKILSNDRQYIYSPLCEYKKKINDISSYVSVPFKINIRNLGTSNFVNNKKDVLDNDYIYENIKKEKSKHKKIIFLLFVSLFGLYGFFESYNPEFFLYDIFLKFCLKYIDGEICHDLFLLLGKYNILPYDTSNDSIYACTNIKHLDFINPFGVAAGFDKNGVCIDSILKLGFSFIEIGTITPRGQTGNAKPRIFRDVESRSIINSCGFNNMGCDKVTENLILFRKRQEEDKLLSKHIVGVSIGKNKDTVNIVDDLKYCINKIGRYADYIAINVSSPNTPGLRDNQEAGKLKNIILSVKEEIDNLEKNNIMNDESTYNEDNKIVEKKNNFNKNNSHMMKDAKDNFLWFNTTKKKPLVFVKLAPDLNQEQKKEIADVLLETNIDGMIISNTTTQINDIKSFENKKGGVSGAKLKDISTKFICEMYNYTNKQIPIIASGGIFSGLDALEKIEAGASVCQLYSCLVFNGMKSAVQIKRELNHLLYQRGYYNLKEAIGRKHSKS

For `CCOC(=O)[C@H](Cc1ccccc1)NC(=O)CCC1CC(OC(=O)NCc2ccc3c(c2)OCO3)CC2(CCCC(COC(=O)NCCCN3CCCC3=O)O2)O1` (stereo not given in full), the z-score was 0.557 in test [1]; -0.547 (inactive) in test [2]; 0.913 (inactive) in test [3]; -0.801 (inactive) in [5]; -0.012 (inactive) in test [6]; -0.131 (inactive) in [7]. Besides, the results for the z-score in test [8] and in test [9] were 0.186 (inactive) and 1.36, respectively. Also, the composite z-score in test [4] was -0.59 (inactive); in test [10], -0.124.
As for `CON=C1c2cc(OC)ccc2O[C@H](c2cccc(OC)c2)[C@H]1O`, the z-score is 0.291 in [1]; -5.98 (inactive) in test [2]; 0.322 (inactive) in test [3]; -0.455 (inactive) in [5]; -0.175 (inactive) in [6]; 0.489 (inactive) in test [7]. Further, the z-score was 0.957 (inactive) in test [8] and 0.411 in test [9]. Besides, the results for the composite z-score in test [4] and in test [10] were -0.469 (inactive) and 0.418, respectively.
With `O=C1CCCC=C1C(O)COCc1ccccc1` (stereo not given), the z-score in test [1] was -0.178; in [2], -0.971 (inactive); in test [3] it was -0.155 (inactive); in [5], 0.402 (inactive); in test [6], 0.902 (inactive); in [7] it was -0.227 (inactive). For the same molecule, the z-score is -0.477 (inactive) in test [8] and 0.13 in [9]. The composite z-score is 0.438 (inactive) in [4] and -0.02 in [10].
`CC(C)(C)N1C(=O)[C@H]2[C@H]3[C@H](O)[C@H](O)CC(=NOC[C@@H](O)COCc4ccco4)[C@H]3CC[C@H]2C1=O`: the z-score was -0.488 in test [1]; 0.262 (inactive) in [2]; -0.622 (inactive) in test [3]; -0.0606 (inactive) in test [5]; 0.0001 (inactive) in test [6]; -0.0207 (inactive) in [7]. The z-score was -0.149 (inactive) in test [8] and -0.583 in test [9]. The composite z-score in test [4] is 0.748 (inactive); in test [10] it was -0.334.
As to `CCOC(=O)[C@H](Cc1ccccc1)NC(=O)CCC1CC(OC(=O)NCCc2ccc(F)cc2)CC2(CCCC(COC(=O)NCc3cccc(C(F)(F)F)c3)O2)O1` (stereo not given in full), the z-score in test [1] is 0.134; in test [2] it was -0.0427 (inactive); in [3], 0.853 (inactive); in test [5] it was 0.544 (inactive); in test [6], 0.322 (inactive); in test [7], 0.141 (inactive). Moreover, the z-score in test [8] was 0.0159 (inactive); in [9], 0.864. The values for the composite z-score in test [4] and in [10] were -0.276 (inactive) and -0.102, respectively.
As to `COc1ccc(O[C@H]2C=C[C@@H](c3ccccc3)O[C@@H]2CO)cc1`, the z-score was 0.121 in [1]; -4.83 (inactive) in test [2]; 0.222 (inactive) in test [3]; 0.438 (inactive) in test [5]; 0.0505 (inactive) in test [6]; 0.137 (inactive) in test [7]. Also, the z-score in test [8] was -0.447 (inactive); in test [9] it was -0.5. Besides, the composite z-score in test [4] was -0.163 (inactive); in [10], -0.042.
Take `C#CCCCON=C1C[C@@H](O)[C@@H](O)[C@@H]2[C@@H]3C(=O)N(CC)C(=O)[C@@H]3CC[C@H]12`: the z-score in test [1] is -0.588; in test [2] it was 0.866 (inactive); in test [3] it was -0.729 (inactive); in test [5] it was -0.143 (inactive); in test [6], -0.0584 (inactive); in [7], -0.312 (inactive). The z-score in test [8] is -0.241 (inactive); in [9], -1.09. Also, the results for the composite z-score in test [4] and in [10] were -0.0526 (inactive) and -0.114, respectively.
Consider `CCN1C(=O)[C@H]2[C@H]3[C@H](O)[C@H](O)CC(=NOC[C@@H](O)COCc4ccco4)[C@H]3CC[C@H]2C1=O`, for which the z-score in test [1] was -0.92; in test [2] it was -0.54 (inactive); in test [3], -0.809 (inactive); in test [5], -0.425 (inactive); in test [6], -0.178 (inactive); in test [7], -0.0557 (inactive). Also, the z-score in test [8] is 0.322 (inactive); in test [9], -1.23. For the same molecule, the composite z-score is -0.164 (inactive) in [4] and -0.0948 in test [10].
As to `COC(=O)[C@H](C)NC(=O)CCC1CC(OC(=O)NCc2cccc3ccccc23)CC2(CCCC(COC(=O)NCc3cccc(C(F)(F)F)c3)O2)O1` (stereo not given in full), the z-score in [1] is -0.599; in test [2], -0.458 (inactive); in test [3], 0.47 (inactive); in test [5], 0.593 (inactive); in test [6], -0.968 (inactive); in test [7], -0.289 (inactive). Besides, the z-score in test [8] was -0.456 (inactive); in [9], 0.297. For the same molecule, the composite z-score was -1.5 (inactive) in test [4] and 0.14 in test [10].
Take `CC(C)=CCCC(C)=CCON=C1C[C@@H](O)[C@@H](O)[C@@H]2[C@@H]3C(=O)N([C@@H](C)c4ccccc4)C(=O)[C@@H]3CC[C@@H]12`: the z-score is -0.243 in test [1]; 0.408 (inactive) in [2]; -0.32 (inactive) in [3]; 0.283 (inactive) in test [5]; -0.471 (inactive) in test [6]; -0.464 (inactive) in test [7]. The z-score in test [8] is -0.131 (inactive); in test [9] it was -0.249. Further, the composite z-score in test [4] is -0.0515 (inactive); in test [10] it was -0.0476.
`O=C1[C@H]2CCn3c(=O)n(-c4ccccc4)c(=O)n3[C@H]2[C@H](O)[C@@H]2O[C@H]12`: the z-score in test [1] is -0.507; in test [2], -0.251 (inactive); in [3], -0.468 (inactive); in [5], -0.212 (inactive); in [6] it was -0.303 (inactive); in test [7] it was -0.447 (inactive). For the same molecule, the z-score is -0.489 (inactive) in [8] and -0.579 in test [9]. The composite z-score in test [4] is -0.106 (inactive); in test [10] it was -0.287.
Take `COc1ccc(COC(=O)NN=C2C[C@@H](O)[C@@H](O)[C@@H]3[C@@H]4C(=O)N(C(C)(C)C)C(=O)[C@@H]4CC[C@@H]23)cc1`: the z-score in test [1] was -0.216; in test [2] it was -0.719 (inactive); in test [3], -0.181 (inactive); in test [5] it was -0.225 (inactive); in test [6] it was -1.06 (inactive); in test [7] it was 0.237 (inactive). Further, the z-score was 0.255 (inactive) in test [8] and 0.156 in test [9]. In addition, the composite z-score was -0.761 (inactive) in test [4] and -0.252 in test [10].
Consider `O=C1CCCC=C1C(O)c1ccc([N+](=O)[O-])cc1` (stereo not given), for which the z-score in test [1] was -0.426; in test [2], -0.851 (inactive); in test [3], -0.57 (inactive); in [5], -0.47 (inactive); in test [6], -0.66 (inactive); in [7], 0.47 (inactive). The z-score is 0.4 (inactive) in test [8] and -0.865 in test [9]. The composite z-score in test [4] was -0.42 (inactive); in [10], -0.0019.
